Screening results: PubChem, several laboratories
The list is not random: actives were taken first. Their share in the collection is about 2.2%.
SMARCA2 activ = SMARCA2 function activation, primary screen; MG213 cells, MMTV-luciferase reporter, dexamethasone, overnight; activation, % at 9.1 µM; actives 1% (n = 370,000); AID 652017; in the data active means activation above about 7.8%;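 further: 0% = vehicle wells and 100% = reference activator wells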
GalR3 antagonist = blocks the human galanin receptor 3; O60755; actives 0.44% (n = 360,000); HEK293 GalR3-CNG cAMP membrane potential fluorescence; galR3 body fused to GalR1 C-terminus; AID 651719; inhibition, % at 3 µM;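 active means inhibition above the screen-wide average plus 3 SD, cut at about 13% in these data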;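 further: forskolin and galanin both at EC90 stimulate the cells; cAMP rise reported by CNG channel membrane potential dye signal; 0% = forskolin plus galanin with DMSO and 100% = forskolin alone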
Target sequence (O60755 1-299 limits assumed): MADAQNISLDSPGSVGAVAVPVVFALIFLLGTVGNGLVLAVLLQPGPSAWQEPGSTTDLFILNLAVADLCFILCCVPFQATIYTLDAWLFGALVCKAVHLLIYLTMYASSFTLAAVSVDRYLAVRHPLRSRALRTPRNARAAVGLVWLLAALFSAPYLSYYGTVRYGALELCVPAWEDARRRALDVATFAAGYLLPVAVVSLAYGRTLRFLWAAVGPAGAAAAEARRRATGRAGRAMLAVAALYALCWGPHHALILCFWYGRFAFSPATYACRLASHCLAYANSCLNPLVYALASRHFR
HIF activator = HIF pathway transcriptional activation; actives 0.32% (n = 300,000); U2OS HRE-luciferase reporter, luminescence; normalized: DMSO 0%, desferrioxamine 100%; activation, % at 7.5 µM (by protocol);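 active means mean activation of at least 10% of the iron chelator positive control signal, with at least half of replicates also reaching 10%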
Hsp70 act = switches on Hsp70 transcription; HeLa Hsp70 promoter luciferase reporter, luminescence; scaled: vehicle 0, proteasome-inhibitor control 100%; activation, % at 10 µM; actives 0.04% (n = 200,000); AID 1203;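 active means activation above the mean across all tested compounds plus 3 SD, cutoff set per campaign, cut at about 5.5% in these data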;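 further: 100% = MG132 at 30 µM as the positive control and 0% = DMSO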
FXN GAA850 act = frataxin GAA850 promoter activation; HEK293 lucGAA850 FXN promoter luciferase reporter, 24 h; percent of 10 µM SAHA response; activation, % at 6 µM; actives 0.56% (n = 360,000); AID 540364;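 active means activation above the average of all compounds screened plus 3 SD, cutoff fixed separately per campaign, cut at about 7.5% in these data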;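 further: 0% = DMSO wells and 100% = 10 µM SAHA wells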
GalR3 conf = confirmation of human galanin receptor 3 antagonists; shares compounds with GalR3 antagonist; HEK293 GalR3 CNG cAMP biosensor, membrane potential fluorescence; galR3 fused to GalR1 carboxy tail; challenged with forskolin and galanin at EC90; inhibition, % at 3 µM; actives 59% (n = 1,600); AID 652245;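 active means inhibition above the primary screen's cutoff, the mean inhibition of all screened compounds plus 3 SD, cut at about 13% in these data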;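 further: 0% = forskolin plus galanin and 100% = forskolin alone with DMSO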
CNG parental = parental cell agonism counter-screen for GalR3 antagonists. AID 652268. HEK293-CNG parental cells, cAMP membrane potential fluorescence; normalised: DMSO wells 0%, forskolin wells 100%. actives 10% (n = 1,600). shares compounds with GalR3 antagonist. activation, % at 3 µM; in the data active means activation above about 1.3%
The depositor's hits bear a star; . = no result given.

SMILES	SMARCA2 activ	GalR3 antagonist	HIF activator	Hsp70 act	FXN GAA850 act	GalR3 conf	CNG parental
O=[N+]([O-])c1ccccc1-c1cc(-c2cc(Cl)ccc2O)n[nH]1	-1	19*	0	0	1	-2	-2
COc1ccc(C(=O)N2CCCC(N3CCN(c4ccccc4OC)CC3)C2)c(OC)n1 (stereo not given)	-1	.	0	.	-1	3	0
CS(=O)(=O)N1CCN(c2ccc([N+](=O)[O-])cc2C(F)(F)F)CC1	-2	18*	-1	.	-2	14*	0
CCCn1c(=O)c2sccc2n2c(CCCC(=O)NCC3CCCO3)nnc12 (stereo not given)	0	-6	0	.	0	.	.
O=S1(=O)CC2c3ccc(F)cc3CN2CN1C1CCCC1 (stereo not given)	3	.	.	.	.	.	.
COc1ccc(CN2CCN(C(=O)c3ccc(S(=O)(=O)N4CCCCCC4)cc3)CC2)cc1	-5	26*	.	.	-2	90*	-1
COc1ccc(-n2c(-c3ccccc3)c[n+]3c2CCC3)cc1	-8	-5	0	.	-2	.	.
COC(=O)Cc1nnn2c1[C@@H](C)[C@@H](c1ccccc1Br)OC[C@H](C)C2	3	-1	.	.	.	.	.
O=C(Nc1cccc(Br)c1)c1ccc(CN2CCc3ccccc3C2)cc1	-5	85*	6	.	1	107*	0
COc1cc(OC)cc(-c2c(C#Cc3ccsc3)c3cc(-c4ccc(C(N)=O)cc4)ccc3n2C)c1	-1	.	.	.	4	4	0
COc1nc(C)ccc1-c1noc(-c2ccccn2)n1	.	.	2	0	6	.	.
NC(=O)c1ccc(N2CCN(S(=O)(=O)c3cccs3)CC2)c([N+](=O)[O-])c1	-4	101*	.	.	0	102*	-1
COc1ccc(-c2cc(-c3n[nH]c(=S)n3-c3cc(OC)ccc3OC)[nH]n2)cc1	-2	24*	0	0	5	12	1
CC(C)Nc1nc(Cl)nc(N(C#N)CN2C(=O)c3ccccc3C2=O)n1	14*	16*	-5	0	3	1	1
Cc1cc(C)c(CN2CCN(C(=O)Cn3cnc4c(OCc5ccccc5)ncnc43)CC2)c(C)c1	-7	98*	.	.	-4	106*	-1
COc1ccc([C@H]2OC(=O)C[C@H]2C(=O)N2CCN(c3ccccc3Cl)CC2)cc1OC	2	.	.	.	.	.	.
COc1cccc(/C=N/NC(=O)C(=O)Nc2ccccc2OC(F)(F)C(F)F)c1	3	3	.	0	0	.	.
CNc1ccccc1C(C)(C)c1cc(-c2cccc(Br)c2)no1	-5	-9	0	0	-1	.	.
CCN(CC)S(=O)(=O)c1ccc(NC(=O)c2ccc(OCC3CCCO3)cc2)cc1 (stereo not given)	-5	34*	.	.	-3	104*	0
N#Cc1nc(N2CCCC2)nc(N2CCCC2)n1	-4	98*	0	-1	-2	112*	0
CNC(=O)CSCc1cnn(-c2ccccc2)c1-n1cccc1	4	-3	0	0	-1	.	.
CC(C)Cn1c(N)c(C(=O)COC(=O)/C=C/c2ccccc2)c(=O)n(C)c1=O	-5	16*	0	.	-2	86*	0
CN1CCN(C(=S)C(=O)Nc2ccc(Br)cc2)CC1	-4	40*	1	0	1	4	0
COc1ccccc1NC(=O)CSC1=NC(=O)C(Cc2ccccc2)C(=O)N1 (stereo not given)	-2	13*	0	.	-1	-3	0
COc1ccccc1CC(=O)N1CCCc2ccccc21	-2	.	0	0	0	3	1
SMILES	SMARCA2 activ	GalR3 antagonist	HIF activator	Hsp70 act	FXN GAA850 act	GalR3 conf	CNG parental
COc1cccc(CNC(=O)[C@H]2CCCN2C(=O)[C@H]2CCCN2C(=O)c2cccc(Cl)c2)c1	-1	-6	.	.	.	.	.
COc1ccc(CCN2C(=O)CSC2=Nc2ccc(C(C)C)cc2)cc1OC	-8	84*	3	.	-2	96*	0
Nc1nc(NCc2ccccc2)nc(NCc2ccccc2)c1[N+](=O)[O-]	-4	-11	.	0	4	.	.
Cc1c(C(=O)OCC(C)C)[nH]c2c1C(=O)CC(c1ccco1)C2 (stereo not given)	-3	17*	3	1	-3	3	2.5*
COc1ccc(-n2c(C)cc(C(=O)CN3C(=O)c4ccccc4C3=O)c2C)cc1	-2	9	0	0	4	.	.
CC(C)NC(=O)NC(=O)COC(=O)Cc1c(F)cccc1Cl	-5	25*	0	0	1	14*	0
COC(=O)c1cccc(Cn2ccc3ccc(-c4ccc5ccn(C(=O)c6ccc(C)cc6)c5c4)cc32)c1	-2	.	.	.	.	.	.
CN1CCCCC(NC(=O)c2c(F)cccc2F)C1=O (stereo not given)	2	-5	.	.	.	.	.
COc1cccc(C(=O)/C=C/c2ccc(OCC#N)c(OC)c2)c1	-2	20*	3	0	-8	1	0
O=C(NN=C(c1ccccc1)c1ccccn1)c1ccccc1	-2	13*	.	.	2	39*	1
C[C@H](CCC(=O)N(c1ccccc1)c1ccccc1)CC1CCCCC1	-7	.	.	.	.	.	.
COc1ccc(-c2cc(-c3cccs3)nc3sc(C#N)c(N)c23)cc1	-2	1	1	0	3	.	.
COc1ccc(S(=O)(=O)Nc2ccc(Cc3ccncc3)cc2)cc1OC	-5	-9	0	.	0	.	.
CC(/C=N\NC(=O)Cn1c(C)nc2ccccc21)=C\c1ccccc1	-6	70*	1	-1	-2	8	0
COC(C[C@H]1O[C@H]1[C@H](O)[C@H](C)OCc1ccccc1)OC	0	.	0	.	0	1	0
COc1ccc(N2CCN(C(=S)Nc3ccccc3)CC2)cc1	-3	-10	0	.	0	.	.
Cc1ccc(S(=O)(=O)N2CCN(CCO)CC2)cc1-c1nnc2c3ccccc3c(C)nn12	2	30*	0	0	2	43*	2.9*
CCCCCCCCN1CN2Cc3ccc(C)cc3C2CS1(=O)=O (stereo not given)	-1	.	.	.	.	.	.
O=C(CCC(=O)c1cccs1)OCC(=O)c1ccc(Cl)s1	-1	.	0	0	0	1	0
O=S1(=O)c2ccc(N3CCSCC3)cc2Oc2ccccc2CN1Cc1cn(Cc2ccc(F)cc2)nn1	7	.	.	.	.	.	.
Cc1nc2ccc(NC(=O)c3cc(S(=O)(=O)N(C)c4ccccc4)ccc3Cl)cc2s1	-5	78*	0	0	-5	112*	-1
